# Test results taken from PubChem BioAssay AID1347417 (National Center for Advancing Translational Sciences (NCATS), 2020).
# In all, about 120,000 compounds went through this assay and about 5,300 (4.4%) were called active. Inconclusive results (about 22%) are left out. Calls follow the shape of the dose curve; as a rule, active = well fitted inhibition curve with a large enough effect; inconclusive = small, poorly fitted or top-dose-only effect; inactive = no such curve, though single readings can be large or run the other way. What follows is part of a selection rich in actives, with near analogues and random picks from the rest. A call without a number means that no potency is given here.
# Experiment: qHTS Primary assay for Inhibitors of Plasmodium falciparum Dd2 growth in vitro; also: nearly all actives have a fitted effect of over 65% in size
# Details: P. falciparum Dd2 growth, SYBR Green, 72 h; series mostly up to 28.9 µM
# Summary of the method: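 Infected erythrocytes (Dd2, 0.3% parasitemia, 2.5% hematocrit final) are added to compound in RPMI-1640/Albumax II medium, grown 72 h at 37C in low oxygen, then lysed with saponin/Triton-X containing SYBR Green and read by fluorescence.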
# Potency is read from the fitted curve at half-maximal effect.
SMILES,Potency,outcome
OC1(CN2CCC(CCn3cccn3)CC2)CNCCOC1 (stereo not drawn),inactive,–
CCn1cc(CN2C[C@@H](COC)[C@H](c3nc(COC)no3)C2)cn1,inactive,–
CC(C)c1cc(C(=O)NCc2cccnc2Oc2ccc(F)cc2F)on1,inactive,–
CCOc1cccc(CN2CCC3(CC2)CN(C)CC3COC)c1 (stereo not drawn),4.47 µM (active),–
Cc1cccc(NC(c2cccc(F)c2)c2ccc3ccc(C)nc3c2O)n1 (stereo not drawn),6.31 µM (active),–
COc1ccc(CC(=O)NC[C@@H]2C=C(C)[C@H](Cc3nc4ccncc4[nH]3)C[C@H]2C(C)C)cc1,inactive,–
O=C(NCCc1cn[nH]c1)[C@H]1CCC[C@@H](O)C1,inactive,–
Cn1cc(-c2ccccc2Oc2ccccc2)c2nc(CN3CCNC(=O)C3)cn2c1=O,inactive,–
COCCN1CCC(N2CCN(C(=O)c3cc(F)cc(F)c3)CC2)C1=O (stereo not drawn),inactive,–
COC1C(=O)N(C2CCN(Cc3ccc(O)cc3)CC2)C12CCOCC2 (stereo not drawn),inactive,–
CCNC(=O)c1c(C)oc2c1CN(C(=O)CCc1ccccc1)CC2,inactive,–
CC1=C[C@@H](CNC(=O)CCC(=O)O)[C@H](C(C)C)C[C@H]1Cc1nc2ccccc2n1C,inactive,–
Cc1noc(-c2cccn3c(CNC(=O)CCc4ccccc4)nnc23)n1,inactive,–
Cc1nn(-c2cccc(Br)c2)c(C)c1[C@@H]1C=C[C@@H](NC(=O)CC2(CC(=O)O)CCCC2)C1,inactive,–
Cc1ccc(-c2nocc2CCC(=O)N2CCN(c3ccccc3F)CC2)cc1,inactive,–
O=C(C1CCCC1)N1Cc2ccccc2CC2(CCCCN2CC2CCNCC2)C1 (stereo not drawn),5.01 µM (active),–
COc1ccc(-c2cc(-c3cccc4[nH]ncc34)cn3cncc23)cn1,3.98 µM (active),–
O=C1NCc2ccccc2CC12CCN(Cc1cccc(Cl)c1)CC2,inactive,–
c1cc(CN2CCOC[C@H]2c2ncc(-c3ccncc3)[nH]2)ccn1,inactive,–
COc1cccc(CC(=O)N2CCC(N3C(=O)CCC3C(=O)NCc3ccccc3)CC2)c1 (stereo not drawn),inactive,–
COc1ccc(NC(=O)N2CCC(O)(c3csc(CN4CCc5ccccc5C4)n3)CC2)cc1,inactive,–

SMILES,Potency,outcome
C[C@@H]1CN(C(=O)c2ccsc2)C[C@H]1c1nc(-c2ccncc2)no1,inactive,–
CCn1cnnc1CC1CCN(C(=O)c2cc(-c3ccc(F)cc3)nc3ccccc23)CC1,inactive,–
C[C@]1(CO)C2CC[C@@H](O)[C@@H](CC(=O)N3CC[C@@H](O)C3)[C@]2(C)CC[C@H]1OC(=O)Nc1ccc(Oc2ccccc2)cc1 (stereo partly drawn),inactive,–
Cc1ccc(C(=O)Nc2ccc3c(N4CCCCC4)ncnc3c2)s1,5.01 µM (active),–
CCOc1cc(C(=O)N2CCC[C@H]2c2nc(-c3ccc(F)cc3)no2)cc(OCC)c1OCC,inactive,–
COc1ccccc1N1CCN(CCCNC(=O)c2cnn(-c3ccccc3Cl)c2C2CCN(C(=O)OC(C)(C)C)CC2)CC1,1.41 µM (active),–
CC(NC(=O)c1noc(-c2ccc(F)cc2)n1)c1ccc(F)cc1 (stereo not drawn),inactive,–
Cc1cccc(OCCSc2nc3ccc(NC(=O)COc4ccccc4C)cc3s2)c1,inactive,–
COc1ccc(-c2nc(S(=O)(=O)c3ccccc3)c(N3CCCCC3)o2)cc1,inactive,–
COC(=O)c1scc(-c2ccccc2)c1S(=O)(=O)Nc1ccccc1,inactive,–
Cc1cc(C)cc(NC(c2nnc(-c3cccc(F)c3)o2)c2ccc(F)cc2Cl)c1 (stereo not drawn),3.55 µM (active),–
COc1ccc(N2CC(c3noc(-c4ccc(C(C)(C)C)cc4)n3)CC2=O)cc1 (stereo not drawn),inactive,–
COCCNC(=O)C[C@@H]1C[C@H]2O[C@H](CNC(=O)Nc3cccc(Cl)c3)[C@@H](O)[C@H]2O1,inactive,–
Cc1ccc(Cn2c(=O)n(CCCC(=O)NCc3ccccc3Cl)c(=O)c3ccccc32)cc1,inactive,–
Oc1ccc(-c2nc(C3CC3)nc3c2CCN(Cc2cccc(F)c2)CC3)cc1,inactive,–
O=C(c1ccc2[nH]ccc2c1)N1CCC(N2CC(OCC3CC3)C23CCOCC3)CC1 (stereo not drawn),inactive,–
Cc1nn2c(c1-c1ccccc1N1CCCC1)N(C(=O)c1ccn(C)n1)CCC2,inactive,–
O=C(COc1ccc(F)cc1)N1CCC2(CC1)NCCc1c2[nH]c2ccccc12,10 µM (active),–
Cc1ncsc1C1N(C2CCN(C(=O)c3ccncc3)CC2)C(=O)C12CCCC2 (stereo not drawn),inactive,–
O=C(c1ccccn1)N1CCC(N(C(=O)NCCc2ccccc2)C2CCOCC2)CC1,inactive,–
C[C@@H](NC(=O)COc1ccccc1)c1c(-c2ccc(F)cc2)noc1C(=O)O,inactive,–

SMILES,Potency,outcome
CC(NC(=O)c1coc(COc2ccc3c(c2)OCO3)n1)c1ccc2[nH]ccc2c1 (stereo not drawn),inactive,–
COCCNC(=O)CC[C@]12CC[C@](C)(O)C[C@H]1C(C)(C)C[C@@H]2NC(=O)c1ccc(C(F)(F)F)cc1,inactive,–
Cn1cncc1-c1nnc([C@H]2CCN(CC3CC3)C2)o1,inactive,–
CC(C)C(=O)N1CCC(OC2CCN(Cc3ccccc3)CC2)CC1,inactive,–
CCNc1cc(N2CCC(CCC(=O)N3CCc4ccccc4C3)CC2)ncn1,inactive,–
COC(=O)c1ccc(NC(=O)CCc2c(C)nc3c(c(C)nn3-c3ccc(C)cc3)c2C)cc1,6.31 µM (active),–
Cc1ccc2c(c1)N(CC(=O)NCCCN1CCCCC1)C(=O)c1cccnc1O2,inactive,–
CCOc1ccccc1CNC(=O)c1ccc2c(c1)nc1n2CCC(C)C1 (stereo not drawn),inactive,–
Cc1cc(F)ccc1NC(=O)CCC1CCCN(C(=O)c2ccc(Cl)s2)C1 (stereo not drawn),inactive,–
N#Cc1ccc(CN2CCC3(Cc4ccccc4NC3=O)C2)cc1 (stereo not drawn),inactive,–
Cc1c(C(=O)N2CCn3nc(C(O)CO)cc3C2)sc2ccccc12 (stereo not drawn),inactive,–
COc1ccc(CN2C[C@H]3CN(Cc4ccccc4)CCN3C2=O)cc1,inactive,–
O=C(NCc1ccc(Cl)nc1)c1cnn2c1CN([S+](=O)([O-])c1cccc(C(F)(F)F)c1)CC2,inactive,–
CC(C)S(=O)(=O)c1oc(-c2ccc(F)cc2)nc1S(=O)(=O)c1ccc(F)cc1,11.2 µM (active),–
Cc1cc2nc3n(c(=O)c2n1CC(=O)NC(C)CCc1ccccc1)CCCC3 (stereo not drawn),inactive,–
CC(C)(C)OC(=O)N1CCC(c2c(C(=O)N3CCN(c4cccc(Cl)c4)CC3)cnn2-c2cccc(Cl)c2)CC1,7.08 µM (active),–
COc1cc(C(=O)Nc2ccc(-n3c(C)nc4ccccc4c3=O)cc2)cc(OC)c1OC,inactive,–
CC1(C)[C@H](Cc2cc(CC3CCCCC3)on2)C[C@@H]1NC(=O)C1CCC1,11.2 µM (active),–
COc1ccccc1C(=O)N1CCC(c2n[nH]c(=O)n2-c2ccc(C)cc2)CC1,inactive,–
CCC(C)NC(=O)CN1CN(c2ccccc2)C2(CCN(C(=O)c3ccccc3OC)CC2)C1=O (stereo not drawn),inactive,–
CN(C)c1nc2c(c(=O)[nH]1)CCN(Cc1ccncc1)CC2,–,inactive [at 5.79 µM]
